Bioassay records from PubChem BioAssay.
SARS PLpro yeast: qHTS of Yeast-based Assay for SARS-CoV PLP. hit rate 0.19% among 330,000. Potency, µM (top dose mostly 32.9 µM), for inactives: at the highest dose activity, positive = growth rescue, hits mostly activators. AID 485353, 2010. S. cerevisiae expressing SARS-CoV PLpro, growth rescue; calls by dose curve; also: potency is read from the fitted curve at half-maximal effect; 0% is about no effect; nearly all actives have a fitted effect of over 55% in size
AMA1 RON2 block: qHTS for Inhibitors of AMA1-RON; Towards Development of Antimalarial Drug Lead: Primary Screen | AlphaScreen AMA1-biotinylated RON2 peptide binding | Potency, µM (series often up to 58.2 µM), without a hit: top-dose activity change, negative = inhibition, actives largely listed as inhibitors | hit rate 0.2% among 360,000 | AID 720542, 2013;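 also: potency is read from the fitted curve at half-maximal effect; 0% = vehicle wells and -100% = peptide control; nearly all actives have a fitted effect of over 45% in size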
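AMA1 (3D7) with his tag at 25 nM final met compounds first, then biotinylated RON2 peptide at 25 nM; detection used donor plus acceptor beads, 10 µg/mL apiece, read by AlphaScreen after 30 min at room temperature.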
Pf growth 96h: Primary qHTS for delayed death inhibitors of the malarial parasite plastid, 96 hour incubation; P. falciparum luciferase reporter growth, 96 h; Potency, µM (titrated, usually from 28.7 µM), for inactives: at the top dose activity change, negative = inhibition, most hits filed as inhibitors; hit rate 6.9% among 320,000; also: potency is read from the fitted curve at half-maximal effect; % is scaled to controls: 0 for no effect and ±100 for the full control effect
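Compounds incubated with erythrocytes infected by luciferase-expressing P. falciparum (2% hematocrit, 0.05% parasitemia final) for 96 hours, 37 C in 5% CO2. Growth inhibition scored as decreased luciferase luminescence.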
Cycloheximide cs: Cycloheximide Counterscreen for Small Molecule Inhibitors of Shiga Toxin; max response, %; hit rate 12% among 300,000; cell reporter, cycloheximide protein synthesis inhibition counterscreen; in the data active = max response mostly above about 13%, no sharp cut-off; inactive = mostly below about 14%; also: read at 38.3 µM for the half of the compounds with a filed dose; 0% is about no effect
Shiga toxin inh: A qHTS for Small Molecule Inhibitors of Shiga Toxin; Vero cells, Shiga toxin protein synthesis inhibition reporter; inhibition, % at 38.7 µM; hit rate 9.2% among 290,000; in the data active = inhibition mostly above about 28%, no sharp cut-off; inactive = mostly below about 43%; also: 0% is about no effect
Pf growth 48h: Primary qHTS for delayed death inhibitors of the malarial parasite plastid, 48 hour incubation | P. falciparum luciferase growth in erythrocytes, 48 h | Potency, µM (top dose mostly 28.7 µM), without a hit: top-dose activity change, negative = inhibition, actives largely listed as inhibitors | hit rate 5.9% among 310,000 | AID 504832, 2011; also: potency is read from the fitted curve at half-maximal effect; % is scaled to controls: 0 for no effect and ±100 for the full control effect
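Parasite viability was followed by luminescence of a genomically integrated firefly luciferase. Cultures held 0.1% parasitemia at 2% hematocrit (final), incubated under 5% CO2 at 37 C.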
An asterisk follows results filed as active; ? = inconclusive; / = not tested or not shown; [ ] = another dose, or the depositor's remark. Rows were chosen to be rich in hits. Some 19% of all compounds tested hit in one or more screens of this group. Unless noted, calls follow the shape of the dose curve; as a rule, active = well fitted curve in the direction sought with a large enough effect; inconclusive = small, poorly fitted or top-dose-only effect, or another doubt; inactive = no such curve, though single readings can be large; an effect the other way counts as inactive or inconclusive.

SMILES | SARS PLpro yeast | AMA1 RON2 block | Pf growth 96h | Cycloheximide cs | Shiga toxin inh | Pf growth 48h
Cc1oc(C(C)(C)C)c(CN2CCOCC2)c1C(=O)O | 0% | 4% | 1% | 2 | -4 | 5%
Cc1nn(-c2ccccc2)c2nc(N)c(C#N)c(-c3ccc(F)cc3)c12 | -1% | 3% | ? | 6 | 3 | 12µM*
CCOC(=O)CCc1c(C)nc(SCc2ccc(C(=O)O)cc2)c(C#N)c1C | -9% | 2% | 49% | -1 | -3 | 5%
O=C(CSC1=NCCS1)N1CCOCC1 | 1% | 5% | 0% | -3 | 8 | 65%
Cc1ccc(C)c(NC(=S)c2ccccn2)c1 | 8% | ? | 1µM* | 50* | 95* | 12µM*
CC1CCCCN1S(=O)(=O)c1ccc(C(=O)Nc2nnc(-c3ccco3)o2)cc1 (stereo unspecified) | 5% | 92% | 4.7µM* | -2 | -16 | ?
O=C(CCNS(=O)(=O)c1ccccc1Cl)N1CCN(c2ccccn2)CC1 | 5% | -20% | -20% | / | / | -3%
Cc1cc(NC(=O)Nc2cccs2)no1 | -11% | 1% | -10% | 16* | 19 | 36%
O=C(O)c1cccc(NC(=O)c2ccc(COc3ccc(Cl)cc3)cc2)c1 | -3% | -9% | 12% | 0 | 13 | 80%
CC(=O)c1ccc(OCc2cc(C(=O)N3CCN(C4CCCC4)C(=O)C3)no2)cc1 | / | 7% | / | / | / | /
COc1cc(OC)cc(C(=O)Nc2ccc3c(c2)CCCN3C(=O)c2cccs2)c1 | -2% | 0% | ? | -2 | 0 | ?
COc1ccc(-c2nonc2NC(=O)c2ccco2)cc1OC | 3% | 9% | ? | 1 | -8 | ?
Cc1onc(NC(=O)c2ccc(Cl)cc2Cl)c1Br | -6% | 2% | 132% | 42* | 72* | 150%
Cc1ccc(Cn2ccnc2C(=O)Nc2ccccc2)cc1 | -3% | 5% | 100% | 27* | 87* | 157%
Cc1nn(-c2ccccc2)c(Cl)c1C(=O)Nc1nnc(C2CCCC2)s1 | -20% | 19% | / | 3 | 7 | -2%
O=C(CSc1nccn1Cc1ccccc1)Nc1ccccc1 | 28% | -16% | -12% | 18* | 33* | -2%
COC(=O)C1=C(C)NC(C)=C(C(=O)OC)C1c1ccccc1[N+](=O)[O-] | 2µM* | -2% | ? | 8 | -12 | ?
CC(C)CC1C(=O)N(Cc2cn(Cc3ccco3)nn2)CCS(=O)(=O)N1Cc1ccc(-c2ccncc2)cc1 (stereo unspecified) | / | -11% | / | / | / | /
CCC(C)c1ccc(O)c(NC(=O)c2cncc(Br)c2)c1 (stereo unspecified) | -12% | 0% | -22% | -1 | 23 | 1µM*
COc1ccc(C2Nc3ccccc3C(=O)N2c2ccc(C)cc2)cc1Cn1cc([N+](=O)[O-])cn1 (stereo unspecified) | 4% | -7% | -73% | 38* | 50* | ?
Cc1ccc(C)c(N2CCN(C(=O)CCNS(=O)(=O)c3ccc4c(c3)oc(=O)n4C)CC2)c1 | 1% | 0% | 1.7µM* | 0 | -2 | -30%
CCOC(=O)c1ccc(NC(=S)NCc2cccnc2)cc1 | 0% | 7% | -25% | 13* | 16 | -9%
Cc1cc(NC(=O)C2CC(=O)N(c3cccc(Cl)c3)C2)no1 (stereo unspecified) | -1% | 3% | 0% | -2 | 19 | 6%
COc1ccc(-c2nc(NC(=O)C3CCN(c4nc5ccccc5o4)CC3)sc2C)cc1 | -2% | -3% | / | -4 | -3 | 8.3µM*
Cc1cc2nc(C3CCCN(C(=O)NCc4ccccc4)C3)[nH]c2cc1C (stereo unspecified) | -2% | 0% | 38% | 35* | 47 | 50%
SMILES | SARS PLpro yeast | AMA1 RON2 block | Pf growth 96h | Cycloheximide cs | Shiga toxin inh | Pf growth 48h
COc1ccc(C(=O)CSc2nccn2C)c(OC)c1 | 3% | -11% | 119% | 50* | 57* | 135%
O=C(Nc1ccc2c(c1)CCCN2C(=O)c1cccs1)c1ccccc1 | -33% | 0% | -24% | 36* | 36* | -8%
Cc1ccc(-n2ncc3c(N4CCC(C(N)=O)CC4)ncnc32)c(C)c1 | 0% | 32% | / | 1 | -7 | 4%
O=C(COc1ccccc1)NCC(=O)Nc1cccc(S(=O)(=O)NC2=NCCC2)c1 | 2% | 15% | 1% | -3 | 15 | -7%
CCN(CC(=O)Nc1c(F)cccc1F)C(=O)c1cccn1C | / | -11% | / | / | / | /
O=C(O)C1CCCCC1C(=O)NCc1ccc2c(c1)OCO2 (stereo unspecified) | 0% | -11% | ? | 0 | -8 | 20%
CC(=O)Nc1ncc(N=Nc2cccc(C(F)(F)F)c2)s1 | 0% | 7% | 4% | 1 | 13 | -19%
CCN/N=C(\Cc1nc2ccccc2[nH]1)c1ccccc1 | 2% | 51% | ? | 20* | 58 | 10µM*
O=c1[nH]c(/C=C\c2cccc(Cl)c2)nc(O)c1[N+](=O)[O-] | 24% | -4% | ? | -1 | -11 | ?
O=C(CCc1nnc(CCCc2ccccc2)o1)NCCc1ccccc1 | -1% | 8% | 59% | 22* | 43* | -2%
O=C(CSc1nc2ccccc2s1)CSc1nc2ccccc2s1 | -6% | 70% | / | -1 | -19 | -8%
O=C(Nc1ccc2c(c1)CCCN2C(=O)c1cccs1)c1cccc(F)c1 | -37% | 52% | 19% | 22* | 47* | 17%
CCc1c(C)c(C#N)c2nc3ccccc3n2c1NCC1CCCO1 (stereo unspecified) | 5% | 2% | / | -6 | -5 | 1.7µM*
CCc1ccc(NC2=NCCCS2)cc1 | -3% | -11% | 11% | 15* | 35* | 35%
CCN1C(=O)[C@@H]2[C@@H](c3ccc(-c4ccc5c(c4)OCO5)c(OC)c3)N3CCCC[C@@]3(C(=O)OC)[C@@H]2C1=O | 8% | -6% | 12µM* | / | / | 4.7µM*
COc1ccc(OC)c(NC(=O)c2cc(-c3ccc(C)cc3O)n[nH]2)c1 | 4% | 2% | / | 10 | 1 | 10µM*
CSc1nnc(C)c(=O)n1COC(=O)c1ccc(S(=O)(=O)N2CCCC2)cc1 | 3% | 19% | ? | -1 | -1 | -6%
CSc1oc(-c2ccc(F)cc2)nc1S(=O)(=O)c1ccccc1 | 20% | 4% | ? | 19* | -24 | -14%
CCCCCOP(=O)(c1ccccc1)c1ccccc1 | -1% | 16% | 9.3µM* | -2 | -6 | 12µM*
Cc1ccc(NC(=O)CSc2nccn2C)cc1S(=O)(=O)N1CCOCC1 | -6% | -8% | ? | -1 | -8 | -15%
